Experimental data published in the supplement of paper PMC3334620.
In all, about 33,000 sequences were measured (“E-score (-0.5 to 0.5)”: median about -0.032, highest 2% from about 0.36 on). This excerpt belongs to a sample that is enriched for the highest values.

target: T1, Sko1 (UniProt Q02100); test: PBM E-score (8-mer binding enrichment) (E-score (-0.5 to 0.5)); higher = stronger / more preferred TF binding; details: protein concentration: 200 nM; construct: GST-full length
T1 sequence: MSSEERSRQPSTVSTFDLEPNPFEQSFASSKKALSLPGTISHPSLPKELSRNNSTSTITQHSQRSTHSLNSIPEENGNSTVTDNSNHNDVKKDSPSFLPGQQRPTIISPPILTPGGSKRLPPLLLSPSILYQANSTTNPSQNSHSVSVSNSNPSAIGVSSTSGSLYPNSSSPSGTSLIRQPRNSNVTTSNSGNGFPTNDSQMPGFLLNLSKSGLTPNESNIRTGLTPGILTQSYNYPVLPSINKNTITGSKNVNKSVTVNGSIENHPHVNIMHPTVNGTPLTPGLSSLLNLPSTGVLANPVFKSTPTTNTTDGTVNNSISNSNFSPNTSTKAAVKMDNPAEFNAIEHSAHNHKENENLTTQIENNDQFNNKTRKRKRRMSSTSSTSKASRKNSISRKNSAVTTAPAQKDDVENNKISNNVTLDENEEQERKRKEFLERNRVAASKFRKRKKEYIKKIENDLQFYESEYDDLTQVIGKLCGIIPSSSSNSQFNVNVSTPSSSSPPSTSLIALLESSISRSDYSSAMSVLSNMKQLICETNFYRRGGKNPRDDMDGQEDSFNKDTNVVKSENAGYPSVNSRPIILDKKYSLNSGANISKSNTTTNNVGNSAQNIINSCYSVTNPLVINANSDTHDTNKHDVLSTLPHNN
Description: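 Universal 'all 10-mer' protein binding microarrays (Agilent AMADID 015681) probed with GST-tagged S. cerevisiae TFs (full-length or DBD) made by in vitro transcription/translation (PURExpress), about 100-200 nM. Bound TF was detected with fluorescent anti-GST. Each ungapped 8-mer (which stands for itself and its reverse complement) is scored by the PBM enrichment score (E-score), a modified Wilcoxon-Mann-Whitney statistic from -0.5 to +0.5, computed with the Universal PBM Analysis Suite. Scale: above 0.35 generally sequence-specific binding.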

| Sequence | PBM E-score |
| --- | --- |
| AAAGTAAA | 0.0553 |
| CTCATGAC | 0.285 |
| CAGACCGC | -0.156 |
| AATCGTCA | 0.423 |
| AGACTTAT | -0.0312 |
| CATTACAC | 0.198 |
| AAACAGTA | 0.14 |
| CTAGTTAC | 0.099 |
| GTCGTAAC | 0.267 |
| GCGTGGTA | -0.0393 |
| AGACGTCT | 0.271 |
| CGGCGTCA | 0.241 |
| GCGGGTAC | -0.0713 |
| CGGCTACG | 0.243 |
| AACATTCC | 0.0401 |
| AGTGACCA | -0.178 |
| AGATGCAT | -0.0801 |
| ACGTGTTC | 0.36 |
| ACGACGGG | 0.0518 |
| GCAACGCA | 0.0485 |
| GCGTAAGC | 0.294 |
| TTACGGAA | 0.246 |
| GCGTACCC | -0.00205 |
| ATACGCAT | 0.375 |
| GCCTCAAC | -0.175 |

| Sequence | PBM E-score |
| --- | --- |
| AGCGAAGC | -0.0755 |
| AAAGAACG | 0.143 |
| AATGATGA | 0.328 |
| CCTATACC | -0.227 |
| ACGTAGGA | 0.446 |
| ACGCCATG | 0.368 |
| ATCATGAG | 0.211 |
| AACACAAA | 0.0722 |
| CGATTGTC | 0.0842 |
| CTGTAATA | 0.042 |
| AACCGCCC | -0.295 |
| CAGTCATC | -0.204 |
| GACAATCA | 0.00255 |
| CAGGCTCC | -0.335 |
| CATAATAC | 0.3 |
| CCGTATTC | 0.0573 |
| ACGTGGTG | 0.376 |
| ATGTACGA | 0.143 |
| CTACGTTA | 0.406 |
| CCGTAGCG | -0.239 |
| AAGTATCT | 0.0671 |
| ACGCAACG | 0.377 |
| GTAATGGA | 0.402 |
| TGATGTAA | 0.434 |
| ACGGACTA | 0.0518 |

| Sequence | PBM E-score |
| --- | --- |
| CGATGCAC | -0.0249 |
| AGTATTAG | 0.00871 |
| GTACCCCA | -0.19 |
| ACATACGC | 0.28 |
| AGAGAGGC | -0.353 |
| CCTTACCC | -0.149 |
| CCGACTCA | -0.246 |
| CTCGTATA | 0.0394 |
| GGTCCCAC | -0.0859 |
| CCGTACAC | -0.0557 |
| GATAGTCC | -0.141 |
| TAACGTCA | 0.48 |
| AGAACGTC | 0.314 |
| ATGTACTG | -0.0689 |
| CTGTATGA | -0.0143 |
| ACTCGAAA | 0.0248 |
| AATACGGC | 0.0384 |
| CCTCGGCG | -0.0614 |
| CAGTTCAG | -0.112 |
| ACTCCTAC | 0.0364 |
| GCATGCCA | -0.187 |
| AACTTACA | 0.0844 |
| CACACGTA | 0.45 |
| AGGTGACC | -0.0978 |
| CCGTGATA | -0.0242 |

| Sequence | PBM E-score |
| --- | --- |
| CACACGCG | 0.104 |
| ACGTAACC | 0.469 |
| AATACGCT | 0.186 |
| CGTAGGTC | 0.284 |
| CGTATACA | 0.372 |
| CATACGTC | 0.466 |
| CCGTATCG | -0.171 |
| ACGTTTAG | 0.355 |
| TACGTGCA | 0.423 |
| CACTGTCG | -0.11 |
| ACAGTCCG | -0.182 |
| CGTACGTC | 0.45 |
| ACGTGTGA | 0.401 |
| TAGTTCAA | 0.0959 |
| ACCGCATC | -0.161 |
| GCGTAACA | 0.317 |
| AGGCACAA | -0.0774 |
| TATGACGA | 0.475 |
| ATAACGCG | 0.184 |
| GGAGGCCC | -0.241 |
| CCTCATCC | -0.292 |
| AATAACGG | 0.138 |
| GGACGTTA | 0.251 |
| AAAGCGGT | -0.0789 |
| AAGGTTGT | 0.00278 |

| Sequence | PBM E-score |
| --- | --- |
| GTGTCATA | 0.298 |
| CCGTGGTC | -0.235 |
| CCCTGAGC | -0.145 |
| AATTGCGG | -0.172 |
| ACGAGACG | 0.126 |
| CCACGTAG | 0.377 |
| ACGCACAG | 0.254 |
| ATACGTTA | 0.436 |
| AACGTTAC | 0.321 |
| ACGTCAGG | 0.457 |
| TATGACAA | 0.21 |
| CCCTAGAG | -0.32 |
| TATAGAAA | 0.0683 |
| CGTCACAG | 0.438 |
| ACGTATTC | 0.471 |
| GTTCGTAA | 0.355 |
| GCGTGCCA | -0.151 |
| GAGACTGC | -0.054 |
| AGGTTTAT | 0.0336 |
| TCACGTAA | 0.472 |
| ACGTATAG | 0.437 |
| ACGTGTCT | 0.381 |
| CCCCCCAC | -0.372 |
| AGGCCCAT | -0.288 |
| TCCGTCGA | -0.0164 |

| Sequence | PBM E-score |
| --- | --- |
| CCGTGCGC | -0.067 |
| CGCTATGC | 0.147 |
| AAGTACGC | 0.193 |
| ATGGGTCG | -0.179 |
| ACCGCCGT | -0.264 |
| AACGTCGG | 0.182 |
| ATTGTTAG | 0.0985 |
| ATACGACG | 0.234 |
| CACGCATA | 0.0358 |
| CTACATCC | -0.0667 |
| ACATCTAG | -0.0627 |
| GCGCGTTA | 0.0431 |
| CATTTACG | 0.369 |
| ATGACACC | 0.26 |
| CATATTAG | 0.203 |
| AGGCTGCC | -0.341 |
| AGATTTGA | 0.144 |
| AGTAATGC | 0.0678 |
| GGAAGCTA | -0.135 |
| GCCCGTCA | -0.00134 |
| CCCCGTAA | 0.0319 |
| CGTGCAAG | 0.0462 |
| ACGTATAA | 0.457 |
| ACGTGATG | 0.442 |
| CCGTAGCA | -0.064 |

| Sequence | PBM E-score |
| --- | --- |
| ATGTGCAC | -0.0142 |
| CACCTTTC | -0.223 |
| AACGTCTA | 0.239 |
| ACGCCATC | 0.376 |
| AACGTAGA | 0.357 |
| TTACAGAA | -0.0258 |
| CGGACGTA | 0.353 |
| CCCCACGG | -0.22 |
| AACAGTGG | -0.244 |
| AACTCTAT | -0.186 |
| CCGTACGC | 0.0653 |
| CTGACGTC | 0.482 |
| GCACGTAA | 0.459 |
| AACGACGT | 0.411 |
| CCGTCAGC | -0.127 |
| GAAGCACC | -0.0674 |
| CGTGCGTC | 0.388 |
| ATGCGTAC | 0.291 |
| GATGACGC | 0.473 |
| ATAGCGGA | -0.0894 |
| AGACTACA | -0.158 |
| GCGCAATA | 0.0795 |
| CGTCACGC | 0.433 |
| ACGTACAC | 0.444 |
| GGCCCCTA | -0.188 |

| Sequence | PBM E-score |
| --- | --- |
| CCTCACCC | -0.148 |
| ACGCGTCA | 0.436 |
| ATAAGAGA | 0.0988 |
| TATTACGA | 0.414 |
| TATTACAA | 0.221 |
| AACTTACG | 0.408 |
| ACTACGCA | 0.367 |
| CTACGAAA | 0.214 |
| CGTACATA | 0.378 |
| AGTCACAC | -0.0301 |
| AGACGTAT | 0.441 |
| GCACTGCA | 0.0142 |
| ACTAGATC | -0.0827 |
| AATAGCCA | 0.204 |
| ATTTAGTA | 0.25 |
| GGGTGAAC | -0.114 |
| CGACGTTA | 0.337 |
| CAACAGTA | -0.0581 |
| CCCGGTAA | -0.206 |
| CTAATTTA | 0.261 |
| GCCAGCAA | -0.205 |
| AGAGATGG | -0.0345 |
| ACGTAGGC | 0.425 |
| AGTCTTAA | -0.164 |
| GTAGGCTA | 0.0728 |

| Sequence | PBM E-score |
| --- | --- |
| CACGCACG | 0.204 |
| TCGTATAA | 0.221 |
| ATGTGTGG | -0.144 |
| TATCAGCA | 0.0232 |
| CGTCAGTA | 0.327 |
| ATCATTGA | 0.272 |
| ACAGAGAG | -0.274 |
| CGTGCGGC | 0.00261 |
| CATTGAGG | -0.021 |
| CATGACTA | 0.0134 |
| CTTACGAC | 0.16 |
| AAAACGTG | 0.304 |
| AATACCGG | 0.00982 |
| AGTGCGTC | 0.225 |
| CCAATGAC | 0.253 |
| GAAACGCC | 0.145 |
| AACGTCTC | 0.111 |
| ACGCAAGC | 0.327 |
| CTGCTACA | -0.0447 |
| GAGGTAAC | 0.0793 |
| TCTACGCA | 0.32 |
| GTGATGTA | 0.397 |
| CCGTAGTC | -0.266 |
